Sampled rows, rich in hits. Any-hit rate of the full collection: about 7.7%.
HCMV inh – qHTS Assay for inhibitors of the human cytomegalovirus (HCMV) | HFF cells, HCMV-luciferase reporter, 72 h; stronger effect = lower value | activity change, negative = inhibition, % at 57.5 µM | 410,000 tested, 4.5% active | AID 1259415, 2018; in the data active = activity change below about -60%; inconclusive = no clear call, values can overlap the other calls; inactive = above about -39%
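After 16 h attachment at 37C, HFF cells received test compound and HCMV-luciferase (1 PFU/cell); reporter luminescence read 72 h later, data normalized against buffer-only and known inhibitor Salinomycin.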
FBPA Giardia inh – qHTS Assay for Inhibitors of Fructose-1,6-bisphosphate Aldolase from Giardia Lamblia. A8B2U2. purified Giardia FBPA. 290,000 tested, 0.71% active. Potency, µM (titrated, usually from 59.6 µM), inactives show at the highest dose activity, negative = inhibition, actives largely listed as inhibitors; also: potency is read from the fitted curve at half-maximal effect; nearly all actives have a fitted effect of over 55% in size
Target sequence (A8B2U2 whole entry, looked up): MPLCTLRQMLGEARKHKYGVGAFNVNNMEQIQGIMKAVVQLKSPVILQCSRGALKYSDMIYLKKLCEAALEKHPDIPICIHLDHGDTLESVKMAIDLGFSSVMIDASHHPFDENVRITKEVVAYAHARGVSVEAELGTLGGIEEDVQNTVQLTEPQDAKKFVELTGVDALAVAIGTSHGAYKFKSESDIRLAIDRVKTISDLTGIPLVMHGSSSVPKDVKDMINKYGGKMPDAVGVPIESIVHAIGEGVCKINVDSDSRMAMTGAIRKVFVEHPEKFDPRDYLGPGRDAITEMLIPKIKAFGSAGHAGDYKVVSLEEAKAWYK
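Giardia FBPA (40 nM reagent) was preincubated 10 min at RT with compound (up to 57.5 uM final), then substrate plus GAPDH/TPI/NAD/arsenate coupling system with diaphorase/resazurin was added; resorufin fluorescence (525/598 nm) was read after 20 min.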
Tb PYK inh – qHTS of Trypanosoma Brucei Inhibitors. pyruvate kinase (Trypanosoma brucei), Q57TT1. TbPYK enzyme, Kinase-Glo Plus ATP luminescence, 45 min. Potency, µM (titrated, usually from 76.8 µM), without a hit: top-dose activity, negative = inhibition, actives largely listed as inhibitors. 410,000 tested, 0.12% active; also: potency is read from the fitted curve at half-maximal effect; nearly all actives have a fitted effect of over 50% in size
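Luminescence from Kinase-Glo Plus, added after a 45-minute room-temperature reaction, served as the end-point read-out. The enzyme and substrate were preincubated with compound before ADP (130 uM final) initiated turnover. Concentration-effect curves came from normalized qHTS data.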
Sm TGR inh – qHTS Assay for the Inhibitors of Schistosoma Mansoni Peroxiredoxins. Schistosoma mansoni thioredoxin glutathione reductase (TGR), Q962Y6. purified TGR, DTNB reduction, TNB absorbance 405 nm. Potency, µM (doses to about 114 µM), inactives show at the top dose activity change, negative = inhibition, usual class: inhibitors. 360,000 tested, 3% active; also: potency is read from the fitted curve at half-maximal effect; nearly all actives have a fitted effect of over 60% in size
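Kinetic colorimetric format: TGR-catalysed, NADPH-driven DTNB reduction monitored via TNB absorbance. Enzyme dispensed at 20 nM; compound exposure 15 min at room temperature before reaction start.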
FMDV antiviral – High Throughput Screening for Foot and Mouth Disease Virus Antivirals; FMDV antiviral cell-based qHTS; Potency, µM (highest dose often 57.9 µM), for the others: top-dose activity change, negative = inhibition, usual class: inhibitors; 410,000 tested, 1.2% active; AID 1159524, 2015; calls by dose curve; tested in HEK293T cells; also: read-out not given here; potency is read from the fitted curve at half-maximal effect; nearly all actives have a fitted effect of over 45% in size
RE007 growth inh – qHTS Assay for Inhibitors of the HIV-1 protein Vpr | S. pombe RE007 Vpr strain, BacTiter-Glo ATP luminescence, 24 h | Potency, µM (top dose mostly 92.2 µM), without a hit: at the highest dose activity change, negative = less growth, most hits filed as inhibitors | 360,000 tested, 0.21% active | AID 651644, 2012; active = well fitted falling curve with a large enough effect; inconclusive = small, poorly fitted or top-dose-only effect; inactive = no such curve, though single readings can be large or run the other way; also: potency is read from the fitted curve at half-maximal effect; nearly all actives have a fitted effect of over 50% in size
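Fission yeast strain RE007, carrying one chromosomally integrated HIV-1 vpr copy, was seeded at OD 0.01 in PMG+AL medium with 23 nL pinned compound. After 24 h at 30 °C and 99% humidity, viability was read by BacTiter-Glo luminescence.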
The depositor's hits bear a star; ? = inconclusive; . = no result shown; [ ] = another dose, or the depositor's remark. Unless noted, calls follow the shape of the dose curve; as a rule, active = well fitted curve in the direction sought with a large enough effect; inconclusive = small, poorly fitted or top-dose-only effect, or another doubt; inactive = no such curve, though single readings can be large; an effect the other way counts as inactive or inconclusive. % is scaled to controls: 0 for no effect and ±100 for the full control effect.

SMILES	HCMV inh	FBPA Giardia inh	Tb PYK inh	Sm TGR inh	FMDV antiviral	RE007 growth inh
CC(=O)c1cccc(NC(=O)C2Cc3c(-c4cccc(C(C)=O)c4)ccnc3O2)c1 (configuration not stated)	?	.	12%	.	22µM*	-3%[18.4 µM]
Cc1ccc(S(=O)(=O)N2CCC(c3ccncc3)CC2)c(C)c1	?	.	-5%	-3%	0%	.
Cc1ccc(S(=O)(=O)c2ccc([N+](=O)[O-])cn2)cc1	-95*	-27%	-2%	0.1µM*	25µM*	?
O=C(N/N=C/c1ccc([N+](=O)[O-])o1)c1cc(-c2ccncc2)nc2ccccc12	-67*	-10%	-8%	-59%	-8%	-21%
COc1ccccc1Cn1c(=S)[nH]c2ccc(Br)cc2c1=O	-86*	4%	-7%	0%	-4%	14%
O=C1c2ccccc2C(=O)N1Cc1ccco1	-9	4%	2%	1%	1%	23%
O=c1c2ccccc2[nH]c(=S)n1CCCN1CCN(c2ccccc2F)CC1	-63*	10%	-4%	-2%	-13%	19%
COCCCNC(=O)C1CCCN(c2ncnc3onc(C)c23)C1 (configuration not stated)	-8	.	2%	0%	?	.
COc1ccc(N2CC(NC(=O)CCc3ccccc3)CC2=O)cc1OC (configuration not stated)	9	.	-9%	6%	5%	.
Cc1ccc2nc3c(cc2c1)CN(Cc1ccco1)C(=NCC1CCCO1)S3 (configuration not stated)	-70*	3%	-2%	?	-11%	-7%
O=C(NC1(Cc2ccccc2)CCN(CCCc2ccccc2)C1=O)c1ccccc1 (configuration not stated)	-98*	.	1%	-3%	1%	-5%
COCCN(C(=O)Nc1ccc(OC)cc1)c1nc2ccccc2s1	-97*	-8%	4%	-6%	-1%	9%
COc1cccc(-c2nc(NCc3cccs3)c3ccccc3n2)c1	.	13%	.	.	18%	.
COc1ccc(S(=O)(=O)NCCSCc2ccco2)cc1	-14	-9%	-4%	25µM*	2%	-2%
CSc1nc(C(=O)N2CCOc3ccc(CN4CCN(Cc5ccccn5)CC4)cc3C2)cs1	.	.	.	.	40%	.
NC1=NC[C@H](Cc2ccc(O)cc2)N1CCc1cc(C(F)(F)F)cc(C(F)(F)F)c1	-26	12%	-1%	-1%	-14%	-5%
O=C(Nc1ccccc1Br)N1CCC(CN2CCCC2)CC1	13	.	1%	-19%	-5%	.
NNC(=O)c1[nH]c2ccc(Cl)cc2c1-c1ccccc1	-97*	-15%	1%	-1%	-5%	-5%
Cc1cccc2cc(CN(CC3CCCO3)C(=O)c3cccc(F)c3)c(N(C)C)nc12 (configuration not stated)	.	.	.	.	-5%	.
CCCn1c(=O)c(C(=O)Nc2ccccc2C)c(O)c2ccccc21	90	?	-6%	45µM*	13%	3%
O=C(NCC1(N2CCOCC2)CCCCC1)c1cnn(-c2nccc(-c3ccco3)n2)c1C1CC1	.	.	.	.	3%	.
Cc1ccc(/C=C/C(=O)NCCc2cccc(Cl)c2)o1	-13	3%	16µM*	2.5µM*	5%	10%
O=C(Nc1ccc(Br)cc1)c1ccc(F)c(S(=O)(=O)NCc2cccs2)c1	-92*	-4%	-6%	7%	-1%	20%
Cc1cc(C(=O)NCc2cccs2)c(C)o1	82	-12%	2%	22µM*	-12%	5%
Cc1cc(C)c(-c2csc(NC(=O)C3=COCCO3)n2)cc1C	22	.	0%	1%	-10%	13µM*
SMILES	HCMV inh	FBPA Giardia inh	Tb PYK inh	Sm TGR inh	FMDV antiviral	RE007 growth inh
CCN(CC)c1ccc(/C=N\NC(=O)c2cccc3cc[nH]c23)cc1	-63*	-5%	4%	-12%	16%	-6%
O=C1Nc2ccc(NS(=O)(=O)c3cccs3)c3cccc1c23	12	8.9µM*	6%	-4%	22%	8%
Cc1cccc(CNC(=O)c2cnn(-c3nccc(-c4ccccc4F)n3)c2C)n1	.	.	.	.	-8%	.
C[C@]12CC[C@@H]3c4ccc(O)cc4CC[C@H]3[C@@H]1CCC2OC(=O)CCC1CCCC1 (some centres not stated)	.	.	1%	.	.	.
O=C(Nc1nnc(-c2ccco2)o1)c1ccc(S(=O)(=O)N2CCCCC2)cc1	?	.	4%	.	?	7%
COc1ccc(NC(=O)c2ccc(Cl)nc2)cc1S(=O)(=O)N1CCOCC1	119	.	0%	1%	-19%	16%
CN(CCc1cn[nH]c1)C(=O)CC1C(=O)NCCN1Cc1ccccc1C(F)(F)F (configuration not stated)	?	-29%	-4%	35µM*	-12%	6%
CCCCN(Cc1cccs1)S(=O)(=O)c1cc(-c2cc(C)no2)ccc1C	?	.	-9%	-3%	-11%	.
CCc1ccc(CNC(=O)c2cc3c(=O)n(Cc4cccs4)ccc3nc2C)cc1	-16	.	-3%	0%	-11%	.
COc1ccc(S(=O)(=O)N2CCC(C(=O)NC(C)c3ccccc3)CC2)cc1 (configuration not stated)	-2	.	0%	8%	-23%	.
Cc1ccsc1CCN1C(=O)N(c2ccccc2)C(=O)C1CC(=O)Nc1ccc(F)cc1 (configuration not stated)	12	.	4%	6%	-2%	.
COc1cccc(-c2nc(CS(=O)(=O)CC(=O)NC3CCCCC3C)c(C)o2)c1 (configuration not stated)	-22	-5%	-1%	40µM*	-23%	1%
Cc1ccc(CSc2ccc(-c3ccco3)nn2)cc1	100	-2%	-26%	?	10%	-9%
Cc1sc2ncnc(Nc3ccccc3)c2c1C	91	1%	-12%	7%	-5%	?
CCCCc1c(-c2cccc(OC)c2)ncn1CCc1ccccc1OC	?	.	-6%	.	25µM*	-29%
Cc1nc(NCCc2ccc(S(N)(=O)=O)cc2)c2c(C)c(C)sc2n1	-88*	2%	-12%	-4%	22µM*	6%
CNc1nc2cnc(Nc3cccc(F)c3)cc2n1CCOC	15	.	.	.	.	.

Source: PubChem BioAssay (National Center for Advancing Translational Sciences (NCATS))
